# Experimental data taken from the supplement of paper PMC8728848.
# About 410 targets per protein were measured; listed, in parts, are those with the strongest signals and a random draw of the rest.
# B1: R410P1E11 (Tachypleus tridentatus), TAL2_TACTR (protein)
# chain: MEKGTPPTHDSDNWMGRAKEIGNGGWDQFQFLFFDPNGYLYAVSNDKLYKASPPQSDTDNWIARATEIGSGGWSGFKFLFFHPNGYLYAVRGQRFYKALPPVSNQD
# B2: MUB70 (Lactobacillus reuteri) (protein)
# chain: CVHVQYIDGETDQMLRQDDLDGYTDETIPYSTAEGIKKFEGDGYELFKDNFPAGEKFDNDDTNDQFYTVIF
# B3: CREG (Mus musculus), O88668 (protein)
# chain: MAARAPELARSLLAALLAPALVALLVSPASGRGGRDHGDWDVDRRLPPLPPREDGPRVARFVTHVSDWGSLATISTIKEVRGWPFADIISISDGPPGEGTGEPYMYLSPLQQAVSDLQENPEATLTMSLAQTVYCRNHGFDPQSPLCVHIMMSGTVTKVNKTEEDYARDSLFVRHPEMKHWPSSHNWFFAKLKISRIWVLDYFGGPKVVTPEEYFNVTLQ
# Tests used:
# Assay in all cases: glycan array binding signal (z-score within array); higher = stronger binding
# Conditions in all cases: glycan notation: IUPAC condensed, linker removed
# [1] = molecular target: Fuc(a1-2)Gal6S(b1-4)GlcNAc
# How it was run: (§1)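 Negative Z-scores can be read as non-binding. The Z-score is calculated within each array and then averaged across arrays of one protein sequence at different concentrations or buffers and across linkers. Arrays, 3228 in all, were curated from the Consortium for Functional Glycomics database and kept only where the protein sequence was available.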
# [2] = molecular target: Fuc(a1-2)[Gal(a1-3)]Gal(b1-4)Glc
# How it was run: as §1
# [3] = molecular target: Fuc(a1-2)[GalNAc(a1-3)]Gal(b1-4)GlcNAc
# How it was run: as §1
# [4] = molecular target: Fuc(a1-2)[GalNAc(a1-3)]Gal(b1-4)[Fuc(a1-3)]GlcNAc
# How it was run: as §1
# [5] = molecular target: Fuc(a1-2)[GalNAc(a1-4)]Gal(b1-4)GlcNAc
# How it was run: as §1
# [6] = molecular target: Fuc(a1-4)GlcNAc
# How it was run: as §1
# [7] = molecular target: Gal(a1-4)Gal(b1-4)Glc
# How it was run: as §1
# [8] = molecular target: Gal(b1-3)Gal(b1-4)GlcNAc
# How it was run: as §1
# [9] = molecular target: Gal(b1-3)GalNAc(b1-4)[Neu5Ac(a2-3)]Gal(b1-4)Glc
# How it was run: as §1
# [10] = molecular target: Gal(b1-3)[Neu5Ac(a2-6)]GalNAc
# How it was run: as §1
# [11] = molecular target: Gal(b1-4)GlcNAc(a1-6)Gal(b1-4)GlcNAc
# How it was run: as §1
# [12] = molecular target: Gal(b1-4)GlcNAc(b1-3)Gal(b1-4)[Fuc(a1-3)]GlcNAc(b1-3)Gal(b1-4)[Fuc(a1-3)]GlcNAc
# How it was run: as §1
# [13] = molecular target: Gal(b1-4)GlcNAc(b1-3)[Gal(b1-4)GlcNAc(b1-6)]Gal(b1-4)GlcNAc
# How it was run: as §1
# [14] = molecular target: Gal3S6S(b1-4)GlcNAc6S
# How it was run: as §1
# [15] = molecular target: GalNAc(a1-3)Gal
# How it was run: as §1
# [16] = molecular target: GlcNAc(a1-3)Gal(b1-4)GlcNAc
# How it was run: as §1
# [17] = molecular target: GlcNAc(a1-6)Gal(b1-4)GlcNAc
# How it was run: as §1
# [18] = molecular target: Man(a1-2)Man(a1-3)[Man(a1-2)Man(a1-6)]Man(a1-6)[Man(a1-2)Man(a1-2)Man(a1-3)]Man
# How it was run: as §1
# [19] = molecular target: Man(a1-3)[Man(a1-6)]Man
# How it was run: as §1
# [20] = molecular target: Man(a1-3)[Man(a1-6)]Man(a1-6)[Man(a1-3)]Man(b1-4)GlcNAc(b1-4)GlcNAc
# How it was run: as §1
# [21] = molecular target: Neu5Ac(a2-3)Gal(b1-3)GalNAc6S
# How it was run: as §1
# [22] = molecular target: Neu5Ac(a2-3)Gal(b1-3)GlcNAc(b1-3)Gal(b1-3)GlcNAc
# How it was run: as §1
# [23] = molecular target: Neu5Ac(a2-3)GalNAc(b1-4)GlcNAc
# How it was run: as §1
# [24] = molecular target: Neu5Ac(a2-8)Neu5Ac
# How it was run: as §1
# [25] = molecular target: Neu5Ac(a2-3)Gal(b1-3)GlcNAc(b1-2)[Neu5Ac(a2-3)Gal(b1-3)GlcNAc(b1-4)]Man(a1-6)[Neu5Ac(a2-3)Gal(b1-3)GlcNAc(b1-2)Man(a1-3)]Man(b1-4)GlcNAc(b1-4)GlcNAc
# How it was run: as §1
# [26] = molecular target: Neu5Ac(a2-3)Gal(b1-3)[Neu5Ac(a2-6)]GalNAc
# How it was run: as §1
# [27] = molecular target: Neu5Ac(a2-3)Gal(b1-4)GlcNAc(b1-3)Gal
# How it was run: as §1
# [28] = molecular target: Neu5Ac(a2-3)Gal6S(b1-4)GlcNAc
# How it was run: as §1
# [29] = molecular target: Neu5Ac(a2-6)Gal(b1-4)GlcNAc(b1-3)Gal(b1-4)GlcNAc(b1-2)Man(a1-3)[Neu5Ac(a2-6)Gal(b1-4)GlcNAc(b1-3)Gal(b1-4)GlcNAc(b1-2)Man(a1-6)]GalNAc
# How it was run: as §1
# [30] = molecular target: Neu5Ac(a2-6)Gal(b1-4)GlcNAc6S
# How it was run: as §1
# [31] = molecular target: Neu5Gc(a2-3)Gal(b1-4)GlcNAc(b1-3)Gal(b1-4)GlcNAc(b1-2)Man(a1-3)[Neu5Gc(a2-3)Gal(b1-4)GlcNAc(b1-3)Gal(b1-4)GlcNAc(b1-2)Man(a1-6)]Man(b1-4)GlcNAc(b1-4)GlcNAc
# How it was run: as §1
# [32] = molecular target: Neu5Gc(b2-6)Gal(b1-4)GlcNAc
# How it was run: as §1
# [33] = molecular target: Fuc(a1-2)[Gal(a1-3)]Gal(b1-4)GlcNAc(b1-2)Man(a1-3)[Fuc(a1-2)[Gal(a1-3)]Gal(b1-4)GlcNAc(b1-2)Man(a1-6)]Man(b1-4)GlcNAc(b1-4)GlcNAc
# How it was run: as §1
# [34] = molecular target: Fuc(a1-2)[GalNAc(a1-3)]Gal(b1-4)Glc
# How it was run: as §1
# [35] = molecular target: Fuc(a1-3)[Gal(b1-4)]GlcNAc(b1-4)Gal(b1-4)[Fuc(a1-3)]GlcNAc
# How it was run: as §1
# [36] = molecular target: Gal(a1-3)Gal(b1-3)GlcNAc(b1-2)Man(a1-3)[Gal(a1-3)Gal(b1-3)GlcNAc(b1-2)Man(a1-6)]Man(b1-4)GlcNAc(b1-4)GlcNAc
# How it was run: as §1
# [37] = molecular target: Gal(b1-3)Gal
# How it was run: as §1
# [38] = molecular target: Gal(b1-3)Gal(b1-4)GlcNAc(b1-2)Man(a1-3)[Gal(b1-3)Gal(b1-4)GlcNAc(b1-2)Man(a1-6)]Man(b1-4)GlcNAc(b1-4)GlcNAc
# How it was run: as §1
# [39] = molecular target: Gal(b1-3)[Fuc(a1-4)]GlcNAc(b1-2)Man(a1-3)[Gal(b1-3)[Fuc(a1-4)]GlcNAc(b1-2)Man(a1-6)]Man(b1-4)GlcNAc(b1-4)GlcNAc
# How it was run: as §1
# [40] = molecular target: Gal(b1-4)GalNAc(a1-3)[Fuc(a1-2)]Gal(b1-4)GlcNAc
# How it was run: as §1
# [41] = molecular target: Gal(b1-4)GlcNAc(b1-2)Man(a1-3)Man(b1-4)GlcNAc(b1-4)GlcNAc
# How it was run: as §1
# [42] = molecular target: Gal3S(b1-3)GalNAc
# How it was run: as §1
# [43] = molecular target: Gal3S(b1-4)GlcNAc6S
# How it was run: as §1
# [44] = molecular target: Gal3S6S(b1-4)GlcNAc
# How it was run: as §1
# [45] = molecular target: GlcNAc(b1-2)Gal(b1-3)GalNAc
# How it was run: as §1
# [46] = molecular target: GlcNAc(b1-2)Man(a1-3)[GlcNAc(b1-2)Man(a1-6)]Man(b1-4)GlcNAc(b1-4)GlcNAc
# How it was run: as §1
# [47] = molecular target: GlcNAc(b1-2)Man(a1-3)[GlcNAc(b1-2)Man(a1-6)]Man(b1-4)GlcNAc(b1-4)[Fuc(a1-6)]GlcNAc
# How it was run: as §1
# [48] = molecular target: GlcNAc(b1-3)Gal(b1-3)GalNAc
# How it was run: as §1
# [49] = molecular target: GlcNAc(b1-3)[GlcNAc(b1-4)][GlcNAc(b1-6)]GlcNAc
# How it was run: as §1
# [50] = molecular target: GlcNAc(b1-3)[GlcNAc(b1-6)]Gal(b1-4)GlcNAc
# How it was run: as §1
# [51] = molecular target: GlcNAc(b1-6)GalNAc
# How it was run: as §1
# [52] = molecular target: Kdn(a2-3)Gal(b1-3)GalNAc
# How it was run: as §1
# [53] = molecular target: Neu5Ac(a2-3)Gal(b1-3)GalNAc(b1-3)Gal(a1-4)Gal(b1-4)Glc
# How it was run: as §1
# [54] = molecular target: Neu5Ac(a2-3)Gal(b1-3)[Fuc(a1-4)]GlcNAc
# How it was run: as §1
# [55] = molecular target: Neu5Ac(a2-3)Gal(b1-4)GlcNAc6S
# How it was run: as §1
# [56] = molecular target: Neu5Ac(a2-3)Gal(b1-4)[Fuc(a1-3)]GlcNAc(b1-3)GalNAc
# How it was run: as §1
# [57] = molecular target: Neu5Ac(a2-3)Gal(b1-4)[Fuc(a1-3)]GlcNAc(b1-6)[Neu5Ac(a2-3)Gal(b1-3)]GalNAc
# How it was run: as §1
# [58] = molecular target: Neu5Ac(a2-6)Gal(b1-4)GlcNAc(b1-3)Gal(b1-4)GlcNAc
# How it was run: as §1
# [59] = molecular target: Neu5Ac(a2-6)GlcNAc(b1-4)GlcNAc(b1-4)GlcNAc
# How it was run: as §1
# [60] = molecular target: Neu5Gc(a2-3)Gal(b1-3)[Fuc(a1-4)]GlcNAc
# How it was run: as §1
binder,measurement,setting,value
B1,glycan array binding signal (z-score),[1],-0.187
same,glycan array binding signal (z-score),[2],-0.282
same,glycan array binding signal (z-score),[3],2.74
same,glycan array binding signal (z-score),[4],1.41
same,glycan array binding signal (z-score),[5],5.65
same,glycan array binding signal (z-score),[6],-0.369
same,glycan array binding signal (z-score),[7],-0.323
same,glycan array binding signal (z-score),[8],-0.622
same,glycan array binding signal (z-score),[9],-0.397
same,glycan array binding signal (z-score),[10],-0.538
same,glycan array binding signal (z-score),[11],-0.52
same,glycan array binding signal (z-score),[12],-0.411
same,glycan array binding signal (z-score),[13],-0.144
same,glycan array binding signal (z-score),[14],0.451
same,glycan array binding signal (z-score),[15],7.43
same,glycan array binding signal (z-score),[16],3.25
same,glycan array binding signal (z-score),[17],10.1
same,glycan array binding signal (z-score),[18],-0.751
same,glycan array binding signal (z-score),[19],-0.45
same,glycan array binding signal (z-score),[20],-0.483
same,glycan array binding signal (z-score),[21],-0.515
same,glycan array binding signal (z-score),[22],0.008
same,glycan array binding signal (z-score),[23],0.139
same,glycan array binding signal (z-score),[24],-0.039
B2,glycan array binding signal (z-score),[25],6.11
same,glycan array binding signal (z-score),[26],1.18
same,glycan array binding signal (z-score),[27],0.155
same,glycan array binding signal (z-score),[28],-0.909
same,glycan array binding signal (z-score),[29],0.348
same,glycan array binding signal (z-score),[30],2.67
same,glycan array binding signal (z-score),[31],1.95
same,glycan array binding signal (z-score),[32],0.109
B3,glycan array binding signal (z-score),[1],-0.138
same,glycan array binding signal (z-score),[33],2.76
same,glycan array binding signal (z-score),[34],0.375
same,glycan array binding signal (z-score),[35],2.95
same,glycan array binding signal (z-score),[36],3.49
same,glycan array binding signal (z-score),[37],0.033
same,glycan array binding signal (z-score),[38],0.416
same,glycan array binding signal (z-score),[39],6.79
same,glycan array binding signal (z-score),[40],0.494
same,glycan array binding signal (z-score),[41],-0.442
same,glycan array binding signal (z-score),[42],0.036
same,glycan array binding signal (z-score),[43],0.604
same,glycan array binding signal (z-score),[44],1.52
same,glycan array binding signal (z-score),[14],2.03
same,glycan array binding signal (z-score),[45],-0.651
same,glycan array binding signal (z-score),[46],0.15
same,glycan array binding signal (z-score),[47],3.8
same,glycan array binding signal (z-score),[48],3.22
same,glycan array binding signal (z-score),[49],2.23
same,glycan array binding signal (z-score),[50],-0.627
same,glycan array binding signal (z-score),[51],-0.035
same,glycan array binding signal (z-score),[52],0.66
same,glycan array binding signal (z-score),[53],-0.096
same,glycan array binding signal (z-score),[54],-0.737
same,glycan array binding signal (z-score),[55],1.38
same,glycan array binding signal (z-score),[56],3.4
same,glycan array binding signal (z-score),[57],4.66
same,glycan array binding signal (z-score),[58],0.227
same,glycan array binding signal (z-score),[59],0.386
same,glycan array binding signal (z-score),[24],-0.211
same,glycan array binding signal (z-score),[60],-0.132
